Inconclusive results are not listed. For part of these data: Potency and affinity values are given separately. Active and inactive are the calls of the source.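 The calls were made as follows, unless noted: active = at least 20% inhibition of 6-phosphogluconate dehydrogenase activity; inactive = the rest.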
Experiments:
[1] = target: 6-phosphogluconate dehydrogenase, decarboxylating (Homo sapiens) (UniProt P52209); experiment: 6PGD enzyme inhibitors, primary screen, biochemical, human, recombinant enzyme, NADPH absorbance (AID 1159550); conditions: recombinant 6PGD, NADPH absorbance 341 nm; at 10 µM; stronger effect = higher value
6-phosphogluconate dehydrogenase, decarboxylating (Homo sapiens), sequence (P52209 whole entry, looked up, the tested form may be a part): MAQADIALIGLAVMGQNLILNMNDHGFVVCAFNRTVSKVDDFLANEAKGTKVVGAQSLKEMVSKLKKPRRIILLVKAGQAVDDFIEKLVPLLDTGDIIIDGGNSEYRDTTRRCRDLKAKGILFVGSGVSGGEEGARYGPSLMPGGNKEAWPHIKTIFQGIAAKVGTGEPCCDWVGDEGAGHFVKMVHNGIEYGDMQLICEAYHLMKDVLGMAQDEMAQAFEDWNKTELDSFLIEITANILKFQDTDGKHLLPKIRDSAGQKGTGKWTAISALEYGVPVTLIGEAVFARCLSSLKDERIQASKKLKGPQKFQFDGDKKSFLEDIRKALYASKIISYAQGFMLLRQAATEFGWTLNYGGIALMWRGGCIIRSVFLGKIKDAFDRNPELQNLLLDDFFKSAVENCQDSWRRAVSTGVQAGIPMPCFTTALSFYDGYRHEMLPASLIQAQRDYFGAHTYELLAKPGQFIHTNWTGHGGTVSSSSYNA

[2] = target: Mitogen-activated protein kinase 7 (Homo sapiens) (UniProt Q13164); experiment: ERK5 transactivation activators in reporter cells, primary screen, cell-based, HTS (AID 1508626;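 active = luciferase signal above three times the same-plate solvent-only control wells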;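 also: luciferase driven by Gal4-ERK5 fusion binding five Gal4 sites before minimal TATA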); conditions: HeLa Gal4-ERK5 transactivation, 18 h, at 5 µM, stronger effect = higher value
Mitogen-activated protein kinase 7 (Homo sapiens), sequence (Q13164 whole entry, looked up, the tested form may be a part): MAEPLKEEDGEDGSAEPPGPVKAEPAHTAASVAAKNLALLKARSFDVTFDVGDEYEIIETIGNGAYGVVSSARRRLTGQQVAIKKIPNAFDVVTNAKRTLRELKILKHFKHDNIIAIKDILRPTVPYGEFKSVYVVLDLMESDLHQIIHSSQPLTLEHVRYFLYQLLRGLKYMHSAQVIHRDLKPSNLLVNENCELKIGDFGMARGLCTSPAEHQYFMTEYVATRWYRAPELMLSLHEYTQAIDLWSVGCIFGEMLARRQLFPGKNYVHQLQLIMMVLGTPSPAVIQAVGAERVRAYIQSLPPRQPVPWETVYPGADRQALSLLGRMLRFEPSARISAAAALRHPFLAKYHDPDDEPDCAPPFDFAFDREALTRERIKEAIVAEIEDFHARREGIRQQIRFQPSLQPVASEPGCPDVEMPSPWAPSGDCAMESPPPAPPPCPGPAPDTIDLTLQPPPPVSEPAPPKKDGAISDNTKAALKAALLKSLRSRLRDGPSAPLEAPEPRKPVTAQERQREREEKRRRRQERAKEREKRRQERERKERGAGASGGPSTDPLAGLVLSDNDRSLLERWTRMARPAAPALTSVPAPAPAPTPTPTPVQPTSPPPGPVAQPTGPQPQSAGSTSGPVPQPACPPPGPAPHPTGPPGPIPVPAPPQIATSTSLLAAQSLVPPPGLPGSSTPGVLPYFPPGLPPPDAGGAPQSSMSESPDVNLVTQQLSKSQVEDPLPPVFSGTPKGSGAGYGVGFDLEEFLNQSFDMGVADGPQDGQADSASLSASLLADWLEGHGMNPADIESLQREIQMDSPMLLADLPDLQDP

[3] = liver-stage malaria parasite growth inhibition, primary screen, cell-based, HepG2, luciferase luminescence, HepG2 viability (AID 624349; in the data active = parasite load remaining mostly below about 12%, no sharp cut-off; inactive = mostly above about 10%;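 also: 100% = mean of DMSO negative control wells on the same plate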); conditions: P. berghei liver stage in HepG2, luciferase luminescence, concentration not given here; parasite load remaining: stronger effect = lower value; viability: measured here: HepG2 viability without parasites
[4] = polyglutamine-triggered caspase-3 activation inhibitors, cell-based (AID 1583); conditions: polyglutamine-induced caspase-3 activation, cell assay; stronger effect = higher value;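 tested at 10 µM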
[5] = suppressors of polyQ aggregation in yeast, 75Q-TubU reporter (AID 1593); conditions: Yeast 75Q polyglutamine aggregation reporter
[6] = rescue of polyQ-huntingtin neuronal dysfunction in worms, whole organism, C. elegans mechanosensory neurons, N-terminal huntingtin (AID 1599); conditions: touch response, stronger effect = higher value
[7] = inhibitors of mitochondrial cytochrome c release, biochemical, purified mitochondria (AID 1603); conditions: stronger effect = lower value;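 also: mouse liver mitochondria challenged with calcium chloride; signal normalized to the plate average as 100%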
[8] = inhibitors of polyQ protein aggregation (AID 1604); conditions: polyglutamine-induced protein aggregation inhibition assay; stronger effect = higher value; tested at 2.5 µM
[9] = enhancers of glutamate uptake in motor neurons, MN-1 cell line (AID 1612); conditions: MN-1 motor neuron cells, stronger effect = higher value;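 also: tested at 1 µM final; 0% = mean of DMSO vehicle wells on each plate; positive means more glutamate uptake than control and negative means less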
[10] = reducers of polyQ inclusions in PC12 cells, cell-based, NGF-treated PC12, GFPQ80 (AID 1614); conditions: PC12 NGF-treated GFP-polyQ80 inclusion reduction;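 also: lower means fewer inclusions and 0 means no inclusions at all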
[11] = suppressors of polyglutamine aggregation in yeast, 75Q-TubH (AID 1616); conditions: S. cerevisiae 75Q-TubH polyglutamine aggregation suppression; stronger effect = higher value
[12] = protection against mutant huntingtin cytotoxicity, PC12 cells, LDH release (AID 1610); conditions: PC12 mutant huntingtin toxicity, final LDH at 4 uM, stronger effect = lower value

Structure (SMILES): N[C@@H](CSCSC[C@H](N)C(=O)O)C(=O)O
- inhibition [1]: 6.1% (inactive)
- luciferase signal [2]: 300 AU (inactive)

Structure (SMILES): CC(=O)NC(Cc1c[nH]c2ccccc12)C(=O)O (stereo not drawn)
- inhibition [1]: -6.76% (inactive)
- luciferase signal [2]: 64 AU (inactive)

Structure (SMILES): COc1cc2c3cc1Oc1c(OC)c(OC)cc4c1[C@@H](Cc1ccc(O)c(c1)Oc1ccc(cc1)C[C@@H]3N(C)CC2)N(C)CC4
- inhibition [1]: 14.7% (inactive)
- luciferase signal [2]: 64 AU (inactive)

Structure (SMILES): CC(=O)O[C@H]1C[C@@H](OC(C)=O)C(C)(C)[C@@H]2C[C@@H](OC(C)=O)[C@]3(C)[C@H](CC[C@@]4(C)[C@H](c5ccoc5)OC(=O)[C@H]5O[C@@]534)[C@@]12C
- inhibition [1]: -4.75% (inactive)
- luciferase signal [2]: 12 AU (inactive)

Structure (SMILES): COc1cc(C)c(C(=O)O)c(O)c1
- inhibition [1]: -0.391% (inactive)
- luciferase signal [2]: 80 AU (inactive)

Structure (SMILES): CC[C@H](CC[C@@H](C)[C@H]1CC[C@H]2[C@@H]3CC=C4C[C@@H](OC(C)=O)CC[C@]4(C)[C@H]3CC[C@]12C)C(C)C
- inhibition [1]: 9.08% (inactive)
- luciferase signal [2]: 36 AU (inactive)

Structure (SMILES): CC(=O)O[C@@H]1c2c(ccc3ccc(=O)oc23)OC(C)(C)[C@@H]1OC(=O)CC(C)C
- inhibition [1]: -10.5% (inactive)
- luciferase signal [2]: 188 AU (inactive)

Structure (SMILES): COC1=C[C@@H](C)[C@@H]2C[C@H]3OC(=O)C[C@H]4C(C)=C(OC)C(=O)[C@H]([C@@]2(C)C1=O)[C@@]34C
- inhibition [1]: -9.87% (inactive)
- luciferase signal [2]: 40 AU (inactive)

Structure (SMILES): C=C1C2CCC3(C)C(c4ccoc4)OC(=O)CC13OC1CC(=O)C(C)(C)C(CC(=O)OC)C12C (stereo not drawn)
- inhibition [1]: -8.25% (inactive)
- luciferase signal [2]: 16 AU (inactive)

Structure (SMILES): COc1ccc(C(C)=O)c(OC)c1
- inhibition [1]: -3.95% (inactive)
- luciferase signal [2]: 76 AU (inactive)

Structure (SMILES): O=c1oc2ccccc2cc1O
- inhibition [1]: 15.9% (inactive)
- luciferase signal [2]: 36 AU (inactive)

Structure (SMILES): O=C(CCCCCCCCCCCCC1CCCC1)Nc1ccc(S(=O)(=O)c2ccc(NC(=O)CCCCCCCCCCCCC3CCCC3)cc2)cc1
- parasite load remaining [3]: 65.7% (inactive)
- viability [3]: 90.8%
- inhibition [1]: 6.93% (inactive)
- luciferase signal [2]: 32 AU (inactive)

Structure (SMILES): O=C(O)CN(CC(=O)O)Cc1cc2c(cc1O)Oc1cc(O)c(CN(CC(=O)O)CC(=O)O)cc1C21OC(=O)c2ccccc21
- inhibition [1]: -1.59% (inactive)
- luciferase signal [2]: 140 AU (inactive)

Structure (SMILES): NC(N)=NCCC[C@@H](NC(=O)[C@@H](N)Cc1ccc(O)cc1)C(=O)O
- inhibition [4]: -8.49%
- score [5]: 1.34
- rescue above control [6]: 13.2
- cytochrome c release ratio [7]: 0.94
- inhibition of aggregation [8]: 77%
- glutamate uptake change [9]: 17.2%
- inclusion score [10]: 2
- aggregation suppression score [11]: 1.22
- inhibition [1]: 7.11% (inactive)

Structure (SMILES): CSCCC(NC=O)C(=O)NC(CC(C)C)C(=O)NC(Cc1ccccc1)C(=O)O (stereo not drawn)
- score [5]: 1
- rescue above control [6]: 6.28
- cytochrome c release ratio [7]: 1.31
- inhibition of aggregation [8]: 53.9%
- glutamate uptake change [9]: 14.5%
- inclusion score [10]: 1
- aggregation suppression score [11]: 1.49
- inhibition [1]: 3.38% (inactive)

Structure (SMILES): COC(=O)c1c(OC)cc2c(c1C)Oc1c(Cl)c(OC(C)=O)c(Cl)c(C)c1C(=O)O2
- inhibition [1]: -6.07% (inactive)
- luciferase signal [2]: 44 AU (inactive)

Structure (SMILES): COc1ccc2c(c1)CC[C@@H]1[C@@H]2CC[C@]2(C)[C@@H](O)CC[C@@H]12
- inhibition [1]: -8.02% (inactive)
- luciferase signal [2]: 36 AU (inactive)

Structure (SMILES): CC12CCC3c4ccc(OCc5ccccc5)cc4CCC3C1C[C@@H](O)[C@@H]2O (stereo partly drawn)
- inhibition [4]: -24.8%
- score [5]: -1.62
- rescue above control [6]: 18.3
- cytochrome c release ratio [7]: 1.14
- inhibition of aggregation [8]: 88.8%
- glutamate uptake change [9]: -1.58%
- aggregation suppression score [11]: -0.303
- inhibition [1]: -6.08% (inactive)

Structure (SMILES): COc1c(-c2ccccc2)oc2c(ccc3occc32)c1=O
- inhibition [1]: -3.15% (inactive)
- luciferase signal [2]: 36 AU (inactive)

Structure (SMILES): CC(C)=CCC1=C(O)c2ccccc2C(=O)C1=O
- inhibition [4]: -24.2%
- score [5]: 0.21
- rescue above control [6]: 6.74
- cytochrome c release ratio [7]: 0.7
- inhibition of aggregation [8]: 77.5%
- normalised LDH release [12]: 0.727
- glutamate uptake change [9]: -3.48%
- inclusion score [10]: 2
- aggregation suppression score [11]: 0.0579
- parasite load remaining [3]: 85.5% (inactive)
- viability [3]: 63.9%
- inhibition [1]: -1.8% (inactive)
- luciferase signal [2]: 60 AU (inactive)

Structure (SMILES): COC(=O)C[C@H]1C2(C)CC34OC5(C)O[C@@]6([C@H](OC(C)=O)C(OC(C)=O)[C@]7(C)C(/C(=C(/O)C(C)C)C(=O)O[C@H]7c7ccoc7)[C@@]6(O5)[C@H](OC(C)=O)[C@@]3(O)C2OC(=O)C(C)C)[C@]14C (stereo partly drawn)
- inhibition [1]: -3.02% (inactive)
- luciferase signal [2]: 24 AU (inactive)

Structure (SMILES): N[C@H](C(=O)O)[C@@H]1CC(Cl)=NO1
- inhibition [4]: -15.5%
- score [5]: 0.51
- rescue above control [6]: -2.47
- cytochrome c release ratio [7]: 0.83
- inhibition of aggregation [8]: 25.5%
- glutamate uptake change [9]: 6.6%
- inclusion score [10]: 1
- aggregation suppression score [11]: 0.115
- inhibition [1]: 7.5% (inactive)

Structure (SMILES): Cc1cc(O)c2c(c1O)C(=O)c1c(O)cc(C)c(O)c1C2=O
- inhibition [1]: 2.78% (inactive)
- luciferase signal [2]: 48 AU (inactive)

Structure (SMILES): COc1ccc(/C=C/c2cc(O)cc(O[C@@H]3O[C@H](CO)[C@@H](O)[C@H](O)[C@H]3O)c2)cc1O
- inhibition [4]: 4.89%
- score [5]: 1.27
- rescue above control [6]: -0.21
- cytochrome c release ratio [7]: 0.78
- inhibition of aggregation [8]: 12.9%
- glutamate uptake change [9]: 4.82%
- inclusion score [10]: 2
- aggregation suppression score [11]: 1.41
- inhibition [1]: -5.87% (inactive)

Structure (SMILES): CCOC(=O)C(Cc1ccc(O)cc1)NC(C)=O (stereo not drawn)
- inhibition [4]: -16.6%
- score [5]: 1.58
- rescue above control [6]: 3.83
- cytochrome c release ratio [7]: 0.88
- inhibition of aggregation [8]: -1.73%
- glutamate uptake change [9]: -5.84%
- inclusion score [10]: 2
- aggregation suppression score [11]: 0.981
- parasite load remaining [3]: 109% (inactive)
- viability [3]: 69%
- inhibition [1]: -22.2% (inactive)
- luciferase signal [2]: 72 AU (inactive)

Structure (SMILES): COC(=O)C[C@H]1C(C)(C)C2(O)OC34CC2C(=O)[C@]1(C)C3CC[C@]1(C)C4=CC(=O)O[C@H]1c1ccoc1 (stereo partly drawn)
- inhibition [1]: 4.12% (inactive)
- luciferase signal [2]: 20 AU (inactive)

From PubChem BioAssay
